Assay outcomes: PubChem, National Center for Advancing Translational Sciences (NCATS)
PLK1 PBD inh: qHTS for Inhibitors of PLK1-PDB (polo-like kinase 1 - polo-box domain): Primary Screen; Serine/threonine-protein kinase PLK1 (Homo sapiens), P53350; Plk1 PBD binding of FITC phosphopeptide, fluorescence polarization; Potency, µM, without a hit: max response, negative = inhibition, hits mostly inhibitors; 360,000 compounds, 2.8% hits; further: potency means the concentration at half of the fitted maximal effect; series mostly up to about 57 µM; on the % scale 0 is the no-effect control and ±100 the full control effect; nearly all actives have a fitted effect of over 65% in size
Vif-A3G inh: qHTS for Inhibitors of Vif-A3G Interactions: qHTS. HeLa A3G-eYFP + Vif (tagged APOBEC3G with the HIV-1 protein that degrades it), YFP fluorescence, overnight. Potency, µM (series often up to 46.1 µM), for the others: at the highest dose activity, negative = active, most hits filed as inhibitors. AID 602310, 2012. DNA dC->dU-editing enzyme APOBEC-3G (Homo sapiens), Q9HC16. 410,000 compounds, 0.076% hits; further: potency means the concentration at half of the fitted maximal effect; on the % scale 0 is the no-effect control and ±100 the full control effect; nearly all actives have a fitted effect of over 60% in size
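Read-out is eYFP fluorescence (Ex 488/Em 500-530) from Vif-expressing HeLa A3G-eYFP cells; more signal means A3G escaped Vif-mediated degradation. Cells plated overnight, compound pinned in, incubated overnight at 37 deg C.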
Vif-A3F inh: qHTS for Inhibitors of Vif-A3F Interactions: qHTS; HeLa A3F-eYFP + Vif (tagged APOBEC3F with the HIV-1 protein that degrades it), YFP fluorescence increase; 390,000 compounds, 0.2% hits; Potency, µM (doses to about 46.1 µM), for the others: top-dose activity, negative = active; further: potency means the concentration at half of the fitted maximal effect; % of control where 0% means no effect; nearly all actives have a fitted effect of over 65% in size
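HeLa cells stably expressing Vif plus C-terminally eYFP-tagged A3F were seeded, incubated overnight at 37 deg C, dosed with compound, incubated overnight again at 37 deg C. Yellow fluorescence (Ex 488/Em 500-530) reported blocked Vif-mediated A3F-eYFP degradation.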
VDR inhibitor: Inhibitors of the vitamin D receptor (VDR): qHTS | VDR-SRC2-3 peptide fluorescence polarization, 2 h | Potency, µM, for the others: max response, negative = inhibition, hits mostly inhibitors | 400,000 compounds, 0.93% hits | AID 504847, 2011; further: potency means the concentration at half of the fitted maximal effect; on the % scale 0 is the no-effect control and ±100 the full control effect
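Reagent solutions, kept cold and dark, are dispensed first; compounds are then pinned in at 23 nl, plates briefly spun, and incubated 2 h at ambient temperature. Inhibition of VDR–SRC2-3 peptide binding is read by fluorescence polarization.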
TSHR antagonist: Antagonists of the Thyroid Stimulating Hormone Receptor: HTS campaign. Thyrotropin receptor (Homo sapiens), P16473. TSHR-expressing cells, TSH-stimulated cAMP HTRF, 2 h; stronger effect = lower value. activity change, negative = inhibition, % at 11.5 µM. 330,000 compounds, 0.2% hits. AID 504810, 2011;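 active means activity change below a set negative limit, meaning inhibition stronger than a set level, cut at about -70% in these data; inconclusive means activity change between two set negative limits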; further: on the % scale 0 is the no-effect control and ±100 the full control effect
Target sequence (P16473 whole entry, looked up): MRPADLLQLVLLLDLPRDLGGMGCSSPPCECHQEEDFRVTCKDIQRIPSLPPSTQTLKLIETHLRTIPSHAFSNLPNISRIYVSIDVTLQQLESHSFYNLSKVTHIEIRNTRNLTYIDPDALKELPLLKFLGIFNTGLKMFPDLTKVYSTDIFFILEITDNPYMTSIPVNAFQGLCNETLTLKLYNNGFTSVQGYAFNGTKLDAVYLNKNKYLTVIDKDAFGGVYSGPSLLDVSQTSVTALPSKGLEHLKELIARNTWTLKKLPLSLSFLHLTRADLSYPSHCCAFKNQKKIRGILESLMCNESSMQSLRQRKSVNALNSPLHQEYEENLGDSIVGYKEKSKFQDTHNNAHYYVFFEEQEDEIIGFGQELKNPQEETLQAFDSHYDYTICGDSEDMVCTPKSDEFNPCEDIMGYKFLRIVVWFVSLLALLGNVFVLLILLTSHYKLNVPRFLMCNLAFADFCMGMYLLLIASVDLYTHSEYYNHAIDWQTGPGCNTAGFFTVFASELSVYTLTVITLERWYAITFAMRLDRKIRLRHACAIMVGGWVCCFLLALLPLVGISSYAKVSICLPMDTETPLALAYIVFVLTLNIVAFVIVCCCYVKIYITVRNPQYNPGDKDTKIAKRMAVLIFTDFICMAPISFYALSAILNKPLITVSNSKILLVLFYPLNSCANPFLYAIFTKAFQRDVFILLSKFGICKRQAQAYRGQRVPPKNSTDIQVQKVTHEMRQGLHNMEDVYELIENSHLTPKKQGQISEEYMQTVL
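Antagonism was scored as loss of TSH-driven cAMP in TSHR cells, stimulated with 4nM TSH (EC80) for 2 hours at 37 deg C and detected by homogeneous HTRF competition immunoassay.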
* = called active by the depositor; u = inconclusive; x = no result shown. Most compounds without a hit are left out; they make up all but 3.1% or so of the library. Unless noted, the call rests on the fitted dose curve; in most records, active means well fitted curve in the direction sought with a large enough effect; inconclusive means small, poorly fitted or top-dose-only effect, or another doubt; inactive means no such curve, though single readings can be large; an effect the other way counts as inactive or inconclusive.

SMILES | PLK1 PBD inh | Vif-A3G inh | Vif-A3F inh | VDR inhibitor | TSHR antagonist
CCC1CCCCN1C(=O)CCCOc1ccccc1 (configuration not stated) | 3.36µM* | -2.1% | -1.9% | u | -2.9
c1ccc(CCc2cn(C[C@H]3CC[C@@H]([C@@H]4CC[C@H](Cn5cc(CCc6ccccc6)nn5)O4)O3)nn2)cc1 | 26.7µM* | 0.0% | 5.2% | u | -11.2
C=C(C(=O)O)[C@@H]1CC[C@@]2(C)CCC[C@](C)(O)[C@@H]2C1 | x | x | x | -13.4% | x
Cn1ncc2c(c(SCc3ccc(Cl)cc3Cl)nn2C)c1=O | 11.9µM* | -0.8% | -0.9% | u | -11.3
CC(C)CNC(=O)C(=O)Nc1c2c(nn1-c1ccccc1)CS(=O)(=O)C2 | x | 3.2% | -3.9% | -3.4% | x
CCCC(C)c1nnc(NC(=O)CS(=O)(=O)Cc2ccccc2)s1 (configuration not stated) | 14.1µM* | 0.6% | -0.8% | u | -10.9
CC1(C)CCC(c2ccc(Cl)cc2)=C(CN2CCN(c3ccc(C(=O)NS(=O)(=O)c4ccc(N[C@H](CCN5CCOCC5)CSc5ccccc5)c(S(=O)(=O)C(F)(F)F)c4)cc3)CC2)C1 | x | -6.6% | x | x | x
CCN(CC)CCCN(c1ccccc1)C1Cc2ccccc2C1 | x | x | x | u | -16.6
CC(=O)Nc1ccc(S(=O)(=O)N[C@@H](C)C(=O)N2CCN(c3ccccn3)CC2)cc1 | 11.9µM* | 5.5% | 6.8% | u | x
COc1cc(C(=O)Nc2nc(C)c(Cc3ccc4c(c3)OCO4)s2)cc(OC)c1OC | 9.47µM* | u | 2.1% | u | -21.7
O=S(=O)(NCCc1csc2nc(-c3ccc(Cl)cc3)nn12)c1ccc2c(c1)OCCO2 | x | 1.1% | 2.2% | 5.2% | x
COC(=O)c1c(-c2cccs2)csc1NC(=O)COc1c(C)ccc(C)c1C | x | 0.8% | -1.8% | 22.4µM* | x
COc1cc(C(=O)ON=C2C(C)=CC(=O)C=C2C)cc(OC)c1OC | u | 0.3% | 3.7% | 89.1µM* | 0.1
CCOc1ccc(N2C(=O)CC(Sc3ncccn3)C2=O)cc1 (configuration not stated) | -10.4% | -1.3% | 4.2% | 3.1% | -0.2
CC(C(=O)Nc1ccc(O)cc1C(=O)O)N1C(=O)/C(=C\c2cccs2)SC1=S (configuration not stated) | 6.7µM* | -5.0% | -11.9% | 44.7µM* | 8.9
CSCC[C@H](NC(=O)[C@@H](NC(=O)[C@H](CCC(=O)O)NC(=O)[C@H](CCSC)NC(=O)[C@H](CC(N)=O)NC(=O)[C@H](CCC(=O)O)NC(=O)[C@H](CC(N)=O)NC(=O)[C@H](CO)NC(=O)[C@H](C)N)[C@@H](C)O)C(=O)O | x | x | x | -8.7% | x
CCOC(=O)c1ccc(N2N=C(C)/C(=C/C=C/c3ccco3)C2=O)cc1 | -7.5% | 1.4% | -1.0% | -14.9% | -4.3
CCOC(=O)c1c(C)n(C)c2ccc(O)c(CN3CCN(C)CC3)c12 | -5.5% | 0.9% | -3.5% | -5.4% | -1.1
COc1ccc2nc3ccccc3[n+]([O-])c2c1 | 11.9µM* | 4.9% | 2.8% | -7.1% | x
COc1ccccc1/C=c1/[nH]c(=O)/c(=C\c2ccccc2OC)[nH]c1=O | x | -4.1% | x | x | x
CCCN(C(=O)CSc1n[nH]c(-c2ccc(OC)cc2)n1)c1c(N)n(Cc2ccccc2)c(=O)[nH]c1=O | 2.5% | -23.1% | 25.1µM* | -1.4% | -4.4
O=C1OCCC1Sc1nnc2c(n1)[nH]c1ccccc12 (configuration not stated) | x | x | x | 1.1% | x
CCc1ccc(C2/C=C\CNC(c3ccccc3)C(=O)N2Cc2ccc(C)cc2)cc1 (configuration not stated) | x | 3.2% | x | -26.9% | x
CC(=O)c1ccc(NC(=S)Nc2ccc3cn[nH]c3c2)cc1 | 29.9µM* | -11.4% | -5.9% | -27.3% | -6.2
CCNC(=S)Nc1ccc2cn[nH]c2c1 | 23.8µM* | 4.5% | 1.2% | 1.8% | 5.7
CS(=O)(=O)Nc1cccc(-c2nc(Nc3ccc(F)cc3)c3ccccc3n2)c1 | x | x | x | 2.6% | x
COc1ccc2c(/C=C/c3cc[n+](C)cc3)c[nH]c2c1 | 25.3% | u | 12.6µM* | -12.9% | -23.9
Cc1ccc2oc(Nc3nc(C)c(C)c(C)n3)nc2c1 | -4.7% | 1.0% | 0.7% | -21.3% | 0.4
CCN(CC(=O)Nc1ccc(OC)cc1)C(=O)c1ccc([N+](=O)[O-])cc1 | 6.7µM* | -0.2% | -3.0% | u | 3.8
